# Measured values: PubChem BioAssay (NCATS)
# Results filed as inconclusive are left out. Active and inactive are the calls of the source. Calls follow the shape of the dose curve; as a rule, active = well fitted inhibition curve with a large enough effect; inconclusive = small, poorly fitted or top-dose-only effect; inactive = flat fitted curve, though single readings scatter.
# Tested on: Zika virus NS2B-NS3 protease
# Assay: Primary screen GU AMC qHTS for Zika virus inhibitors (AID 1347154);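 also: 0% = no-inhibitor control and -100% = no-enzyme control; nearly all actives have a fitted effect of over 70% in size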
# Settings: Zika NS2B-NS3 unlinked protease, AMC fluorogenic substrate; series mostly up to 54.1 µM; activity change, negative = inhibition: at the top concentration
# Procedure, shortened: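 Unlinked Zika NS2B hydrophilic domain–NS3 protease complex at 25 nM in 10 mM Tris-HCl pH 8.0, 0.01% Tween 20, with an AMC peptide substrate. Fluorescence change (340/450 nm) over 15 min at room temperature, normalized to controls, fitted to 4-parameter Hill.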
row,SMILES,"activity change, negative = inhibition"
1,CCOC(=O)NNc1ccc(N(CC)CC(C)O)nn1 (configuration not stated),-5.12% (inactive)
2,C[N+]1(CC2COC(c3ccccc3)(c3ccccc3)O2)CCCCC1 (configuration not stated),-2.39% [at 25.8 µM] (inactive)
3,CC(C)=CCC/C(C)=C/CC/C(C)=C/CCC(=O)OC/C=C(\C)CCC=C(C)C,0.793% (inactive)
4,CCN1CCCC1CN (configuration not stated),3.45% (inactive)
5,COC(=O)CCCCC(CCSS/C(CCO)=C(\C)N(C=O)Cc1cnc(C)nc1N)SC(C)=O (configuration not stated),-3.99% (inactive)
6,O=C(O)Cn1cnnn1,2.08% (inactive)
7,O=C(c1ccccc1)c1ccccc1,3.54% (inactive)
8,O=C1Nc2ccccc2C1(c1ccc(O)cc1)c1ccc(O)cc1,-4.11% (inactive)
9,Nc1nc(=O)n([C@@H]2O[C@H](CO)[C@@H](O)[C@@H]2F)cc1I,2.97% (inactive)
10,O=C(O)CCCC[C@@H]1SC[C@@H]2NC(=O)N[C@@H]21,-2.63% (inactive)
11,c1ccc2c(c1)CCc1ccccc1N2,-11.9% (inactive)
12,CC(C)(C)C(O)/C=C/c1ccc2c(c1)OCO2 (configuration not stated),0.119% (inactive)
13,CCC(C(=O)NC(=O)NC(C)=O)c1ccccc1 (configuration not stated),0.513% (inactive)
14,CC(C)NCCCC1(C(N)=O)c2ccccc2-c2ccccc21,-5.17% (inactive)
15,CO/N=C(/C(=O)N[C@@H]1C(=O)N2C(C(=O)O)=C(Cn3nnc(C)n3)CS[C@H]12)c1csc(N)n1,-4.25% (inactive)
16,O=C(CCOCCOCCOCCOCCC(=O)Nc1c(I)cc(I)c(C(=O)O)c1I)Nc1c(I)cc(I)c(C(=O)O)c1I,-6.27% (inactive)
17,CCOc1ncc(F)c(=O)[nH]1,-4.8% (inactive)
18,NC(=O)NS(=O)(=O)c1ccc(Cl)cc1,2.8% (inactive)
19,O=C(O)[C@@H](O)[C@H](O)[C@H](O)[C@@H](O)C(=O)O,-3.68% (inactive)

row,SMILES,"activity change, negative = inhibition"
1,CCN1CCN(C(=O)N[C@@H](C(=O)N[C@@H]2C(=O)N3[C@@H]2SC(C)(C)[C@H]3C(=O)O)c2ccccc2)C(=O)C1=O,-4.78% (inactive)
2,N#CSCC(=O)O,3.82% (inactive)
3,O=C1CC[C@H](C(=O)N2CCCCC2)N1,-5.47% (inactive)
4,Nc1nnnn1-c1ccccc1,0.823% (inactive)
5,CCOC(=O)c1ccc(OCCN2C[C@H](O)[C@@H](O)[C@H](O)[C@H]2CO)cc1,3.38% (inactive)
6,CCCc1ncc(C(=O)O)s1,-3.21% (inactive)
7,Cc1cccc(C)c1NC(=O)c1cc(S(N)(=O)=O)c(Cl)cc1O,-3.99% (inactive)
8,Nc1ccc([N+](=O)[O-])c(C(F)(F)F)c1,4.46% (inactive)
9,CCCCN(CCN(CCCC)C(=O)N1CCOCC1)C(=O)N1CCOCC1,-4.09% (inactive)
10,CN(C)CCOC(c1ccccc1)c1ccc(Br)cc1 (configuration not stated),5.27% (inactive)
11,CC(C)C(=O)Nc1cccc(C2CN3CCSC3=N2)c1 (configuration not stated),3.19% (inactive)
12,O=C(CCCCCCCCC#CI)Oc1ccccc1,-13.9% (inactive)
13,COc1ccccc1OCC1CNC(=O)O1 (configuration not stated),-1.97% (inactive)
14,C=C(C)C(=O)OCC(O)CO (configuration not stated),-0.659% (inactive)
15,CC(C)(C)C1CCC(CC2=C(O)c3ccccc3C(=O)C2=O)CC1 (configuration not stated),-0.73% (inactive)
16,CCCCCC[C@@H](CCC)C(=O)O,-1.77% (inactive)
17,CCCC(=O)Nc1ccc(O)c(C(C)=O)c1,4.08% (inactive)
18,O=C(OCCN1CCOCC1)c1cccnc1Nc1cccc(C(F)(F)F)c1,-0.748% (inactive)
